Test results taken from PubChem BioAssay (NCI).
“And” between values parts separate entries of the source, which are not always exact repeats. Equal values may be shown once. The panel holds about 83,000 compounds, 20% with a hit somewhere; the sample as a whole holds those more often.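 Results are percent growth after 48 hours of single-concentration exposure. 100 means growth as in untreated cells, lower positive values show inhibition; negative values down to -100 show cell death.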 Some structures have more than one record in an assay (separate samples or runs), and their calls can disagree. The source made the active and inactive calls. The calls were made as follows: active = growth percent below 10; inactive = the rest. Where a SMILES comes first, the peptide text is derived from it.

Key:
Assay in all cases: NCI-60 one-dose screen, 48 h (100 = growth as untreated, 0 = no growth, -100 = all killed)
[1] = tested on: HCT-15 colon; details: 10 µM unless noted
[2] = tested on: SNB-75 CNS; details: 10 µM unless noted
[3] = tested on: SNB-19 CNS; details: 10 µM unless noted
[4] = tested on: U251 CNS; details: 10 µM unless noted
[5] = tested on: PC-3 prostate; details: 10 µM unless noted
[6] = tested on: SK-MEL-5 melanoma; details: 10 µM unless noted
[7] = tested on: UACC-62 melanoma; details: 10 µM unless noted
[8] = tested on: LOX IMVI melanoma; details: 10 µM unless noted
[9] = tested on: SK-MEL-28 melanoma; details: 10 µM unless noted
[10] = tested on: SK-MEL-2 melanoma; details: 10 µM unless noted
[11] = tested on: SN12C renal; details: 10 µM unless noted
[12] = tested on: UO-31 renal; details: 10 µM unless noted
[13] = tested on: TK-10 renal; details: 10 µM unless noted
[14] = tested on: ACHN renal; details: 10 µM unless noted
[15] = tested on: CAKI-1 renal; details: 10 µM unless noted
[16] = tested on: A498 renal; details: 10 µM unless noted
[17] = tested on: CCRF-CEM leukemia; details: 10 µM
[18] = tested on: MOLT-4 leukemia; details: 10 µM unless noted
[19] = tested on: EKVX NSCLC; details: 10 µM

In the case of `Fc1ccc([I+]c2ccc(F)cc2)cc1`, the growth [1] is reported as 94.3% (inactive), the growth [2] is reported as 80% (inactive) and the growth [3] is reported as 70% (inactive). The growth [4] was 66.4% (inactive), the growth [5] was 63.5% (inactive) and the growth [6] was 52.2% (inactive). For the same compound, the growth [7] was 82.5% (inactive), the growth [8] was 47.9% (inactive) and the growth [9] was 95.8% (inactive). The growth [10] was 68.8% (inactive), the growth [11] was 92.9% (inactive) and the growth [12] was 74.6% (inactive). For the same compound, the growth [13] was 71.2% (inactive), the growth [14] was 79.5% (inactive) and the growth [15] was 61.2% (inactive). The growth [16] was 78.3% (inactive), the growth [17] was 48.2% (inactive) and the growth [18] was 54.8% (inactive).
`O=C1NC(N/N=C\C(O)C(O)C(O)CO)=N/C1=C/c1ccc(Cl)cc1` (stereo not drawn) was tested, and the growth [7] was 3.82% [100 µM] (active) and -100% [100 µM] (active) and 32.5% [100 µM] (inactive) and the growth [13] was 54.4% [100 µM] (inactive) and -100% [100 µM] (active) and 89.6% [100 µM] (inactive).
With `NC(Cc1ccccc1)C(=O)NC(Cc1ccccc1)C(=O)O` (stereo not drawn) (H-Phe-Phe-OH; configuration not given here) the growth [1] was 106% (inactive) and 98.3% (inactive), the growth [2] was 88.1% (inactive) and 93.5% (inactive) and the growth [3] was 94.5% (inactive) and 100% (inactive). For the same compound, the growth [4] was 99% (inactive) and 94% (inactive), the growth [5] was 95.2% (inactive) and 90.6% (inactive) and the growth [6] was 100% (inactive) and 94.8% (inactive). The growth [7] was 104% (inactive), the growth [8] was 95.3% (inactive) and 103% (inactive) and the growth [9] was 103% (inactive) and 105% (inactive). For the same compound, the growth [10] was 99.1% (inactive) and 104% (inactive), the growth [19] was 98% (inactive) and the growth [11] was 103% (inactive) and 101% (inactive). For the same compound, the growth [12] was 88.5% (inactive) and 86.9% (inactive), the growth [13] was 105% (inactive) and the growth [14] was 103% (inactive). For the same compound, the growth [15] was 106% (inactive) and 97.1% (inactive), the growth [16] was 93.2% (inactive) and 102% (inactive) and the growth [17] was 118% (inactive) and 98.4% (inactive). For the same compound, the growth [18] was 100% (inactive) and 101% (inactive).
In the case of `COc1ccc(N/C=C/C2=[N+](C)c3ccccc3C2(C)C)c(OC)c1`, the growth [1] is reported as 99.3% (inactive), the growth [2] is reported as 89.5% (inactive) and the growth [3] is reported as 102% (inactive). The growth [4] was 91.2% (inactive), the growth [5] was 87.6% (inactive) and the growth [6] was 90.9% (inactive). The growth [7] was 92.9% (inactive), the growth [8] was 96% (inactive) and the growth [9] was 113% (inactive). The growth [10] was 114% (inactive), the growth [11] was 96.6% (inactive) and the growth [12] was 78.8% (inactive). The growth [13] was 106% (inactive), the growth [14] was 104% (inactive) and the growth [15] was 81.9% (inactive). For the same compound, the growth [17] was 90.7% (inactive) and the growth [18] was 104% (inactive).
For `Nc1nc(N)c2[nH]cnc2n1`, the growth [1] was 107% (inactive), the growth [2] was 91.3% (inactive) and the growth [3] was 96.1% (inactive). For the same compound, the growth [4] was 111% (inactive), the growth [5] was 79.3% (inactive) and the growth [6] was 98.1% (inactive). The growth [7] was 84.3% (inactive), the growth [8] was 83% (inactive) and the growth [9] was 99.9% (inactive). The growth [10] was 109% (inactive), the growth [19] was 97.5% (inactive) and the growth [11] was 102% (inactive). The growth [12] was 86.9% (inactive), the growth [13] was 121% (inactive) and the growth [14] was 89.3% (inactive). The growth [15] was 84.6% (inactive), the growth [16] was 109% (inactive) and the growth [17] was 98.2% (inactive). The growth [18] was 92.6% (inactive).
In the case of `ClCCOCCOc1ccc(C2CCCCC2)cc1`, the growth [1] is reported as 105% (inactive), the growth [2] is reported as 98.2% (inactive) and the growth [3] is reported as 98.4% (inactive). The growth [4] was 89.7% (inactive), the growth [5] was 101% (inactive) and the growth [6] was 98.8% (inactive). The growth [7] was 98.6% (inactive), the growth [8] was 107% (inactive) and the growth [9] was 102% (inactive). The growth [10] was 102% (inactive), the growth [11] was 96.3% (inactive) and the growth [12] was 99.5% (inactive). For the same compound, the growth [13] was 108% (inactive), the growth [14] was 108% (inactive) and the growth [15] was 97.3% (inactive). For the same compound, the growth [16] was 73.1% (inactive), the growth [17] was 107% (inactive) and the growth [18] was 120% (inactive).
For `CC[C@H](CC[C@@H](C)[C@H]1CC[C@H]2[C@@H]3CC=C4C[C@@H](O)CC[C@]4(C)[C@H]3CC[C@]12C)C(C)C`, the growth [1] was 80.9% (inactive) and 102% (inactive), the growth [2] was 81.3% (inactive) and 101% (inactive) and the growth [3] was 99.5% (inactive) and 98.1% (inactive). For the same compound, the growth [4] was 90.3% (inactive) and 104% (inactive), the growth [5] was 106% (inactive) and 98.2% (inactive) and the growth [6] was 95.2% (inactive) and 105% (inactive). For the same compound, the growth [7] was 96% (inactive) and 101% (inactive), the growth [8] was 92.6% (inactive) and 101% (inactive) and the growth [9] was 99.9% (inactive) and 103% (inactive). The growth [10] was 100% (inactive) and 117% (inactive), the growth [19] was 102% (inactive) and 107% (inactive) and the growth [11] was 94.7% (inactive) and 105% (inactive). The growth [12] was 92.7% (inactive) and 96.2% (inactive), the growth [13] was 91.7% (inactive) and 107% (inactive) and the growth [14] was 94.4% (inactive) and 103% (inactive). The growth [15] was 93.2% (inactive) and 90% (inactive), the growth [16] was 103% (inactive) and 105% (inactive) and the growth [17] was 91.1% (inactive) and 97.8% (inactive). The growth [18] was 108% (inactive) and 103% (inactive).
In the case of `CC1CCC(C(C)C)C(NNC(N)=O)C1` (stereo not drawn), the growth [1] is reported as 112% (inactive), the growth [2] is reported as 102% (inactive) and the growth [3] is reported as 98.4% (inactive). For the same compound, the growth [4] was 92.4% (inactive), the growth [5] was 86.2% (inactive) and the growth [6] was 102% (inactive). The growth [8] was 100% (inactive), the growth [9] was 120% (inactive) and the growth [10] was 107% (inactive). The growth [19] was 101% (inactive), the growth [11] was 101% (inactive) and the growth [12] was 86.6% (inactive). The growth [13] was 105% (inactive), the growth [14] was 110% (inactive) and the growth [15] was 98.9% (inactive). For the same compound, the growth [16] was 102% (inactive), the growth [17] was 106% (inactive) and the growth [18] was 113% (inactive).
For `CCCCCCCCCCCCCCCCC(C(=O)O)C(O)(CC(=O)O)C(=O)O` (stereo not drawn), the growth [1] was 105% (inactive) and 66.4% (inactive), the growth [2] was 98.8% (inactive) and -58.3% (active) and the growth [3] was 110% (inactive) and 15% (inactive). The growth [4] was 101% (inactive) and 8.93% (active), the growth [5] was 110% (inactive) and 19.8% (inactive) and the growth [6] was 107% (inactive). The growth [7] was 108% (inactive) and -70.3% (active), the growth [8] was 106% (inactive) and 0.982% (active) and the growth [9] was 108% (inactive). The growth [10] was 95.4% (inactive) and -42.9% (active), the growth [19] was 38.2% (inactive) and the growth [11] was 110% (inactive) and 17.4% (inactive). For the same compound, the growth [12] was 98.7% (inactive) and 59.3% (inactive), the growth [13] was 94.1% (inactive) and 34% (inactive) and the growth [14] was 96.8% (inactive) and 28.4% (inactive). The growth [15] was 103% (inactive) and 74.9% (inactive), the growth [16] was 113% (inactive) and the growth [17] was 2.43% (active). For the same compound, the growth [18] was 90.3% (inactive) and 1.35% (active).
With `c1ccc(CNCCNCc2ccccc2)cc1` the growth [1] was 101% (inactive), the growth [2] was 86.7% (inactive) and the growth [3] was 107% (inactive). For the same compound, the growth [4] was 96% (inactive), the growth [5] was 92.4% (inactive) and the growth [6] was 107% (inactive). For the same compound, the growth [7] was 105% (inactive), the growth [8] was 110% (inactive) and the growth [9] was 108% (inactive). The growth [10] was 102% (inactive), the growth [11] was 105% (inactive) and the growth [12] was 79.4% (inactive). For the same compound, the growth [13] was 119% (inactive), the growth [14] was 99.7% (inactive) and the growth [15] was 98.5% (inactive). The growth [16] was 96.5% (inactive), the growth [17] was 92.6% (inactive) and the growth [18] was 105% (inactive).
`Cc1cc2ccccc2cn1` was tested, and the growth [1] was 104% (inactive) and 105% (inactive), the growth [2] was 92.9% (inactive) and 83.1% (inactive) and the growth [3] was 95.3% (inactive) and 97.7% (inactive). The growth [4] was 99.4% (inactive) and 103% (inactive), the growth [5] was 95.3% (inactive) and 96% (inactive) and the growth [6] was 101% (inactive) and 109% (inactive). The growth [7] was 92.5% (inactive) and 95.2% (inactive), the growth [8] was 102% (inactive) and 99.7% (inactive) and the growth [9] was 109% (inactive) and 200% (inactive). For the same compound, the growth [10] was 107% (inactive), the growth [19] was 93% (inactive) and the growth [11] was 94% (inactive) and 104% (inactive). The growth [12] was 83.2% (inactive) and 82.6% (inactive), the growth [13] was 103% (inactive) and 93.4% (inactive) and the growth [14] was 107% (inactive) and 102% (inactive). For the same compound, the growth [15] was 100% (inactive) and 67.8% (inactive), the growth [16] was 100% (inactive) and 197% (inactive) and the growth [17] was 102% (inactive) and 120% (inactive). For the same compound, the growth [18] was 112% (inactive) and 88.7% (inactive).
In the case of `O=C1OC(c2ccccc2)=N/C1=C\c1ccccc1`, the growth [1] is reported as 105% (inactive), the growth [2] is reported as 83% (inactive) and the growth [3] is reported as 98.9% (inactive). For the same compound, the growth [4] was 91% (inactive), the growth [5] was 95.9% (inactive) and the growth [6] was 97.7% (inactive). The growth [7] was 101% (inactive), the growth [8] was 98.1% (inactive) and the growth [9] was 108% (inactive). The growth [10] was 116% (inactive), the growth [11] was 102% (inactive) and the growth [12] was 95.2% (inactive). For the same compound, the growth [13] was 117% (inactive), the growth [14] was 104% (inactive) and the growth [15] was 110% (inactive). The growth [17] was 100% (inactive) and the growth [18] was 105% (inactive).
